Hits are enriched below; roughly 3.2% of the tested compounds scored in any of these assays.
S16 F2sN tox = S16 Schwann cell cytotoxicity; Potency, µM (top dose mostly 57.5 µM), without a hit: top-dose activity change, negative = cytotoxicity, hits mostly cytotoxic; actives 0.48% (n = 43,000); AID 1508642; S16 Pmp22-F2sN Schwann cells viability, CellTiter-Glo, 24 h; note: nearly all actives have a fitted effect of over 65% in size
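S16 Pmp22-F2sN Schwann cells (500-1,000/well) in phenol-red-free DMEM with 10% FBS received 23 nL compound by pin tool for 24 h at 37 °C. Viability was then read as CellTiter-Glo luminescence after 15 min at room temperature.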
p53null 32C tox = selectivity test: cytotoxicity in p53 null cells, permissive temperature; actives 0.62% (n = 55,000); H1299-neo p53 null cells, ATP luminescence, 24 h, 32C; Potency, µM (top dose mostly 46.1 µM), inactives show at the highest dose activity change, negative = cytotoxicity, actives largely listed as cytotoxic;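 note: 0% = DMSO only and -100% = full killing by 100 µM tamoxifen; nearly all actives have a fitted effect of over 55% in size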
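H1299-neo, 600 cells/well; overnight 37C; cpd up to 46 uM, 24 h at 32C; ATPlite luminescence after 20 min RT; normalized to DMSO (0%) and tamoxifen 100 uM (100% kill); Hill-fit AC50.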
mTORC1 inh = reduces mTORC1 signaling in Tsc2 and p53 null MEF cells; Potency, µM (top dose mostly 38.3 µM), without a hit: at the top dose activity change, negative = inhibition, actives largely listed as inhibitors; actives 0.78% (n = 44,000); Tsc2-/- p53-/- MEF, phospho-rpS6 immunofluorescence/PI, 24 h;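 note: plate controls were DMSO for no effect and rapamycin for full effect; nearly all actives have a fitted effect of over 50% in size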
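Cell-based qHTS: Tsc2-/- p53-/- MEF, 24 h cpd, 37 °C; fix/perm, anti-phospho-S6 Alexa-488 + PI; Acumen 488 nm scan; pS6/PI ratio, % positive cells; rapamycin 7.5 nM = inhibition ref; PI count = viability.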
PMP22 txn = modulates PMP22 transcription in S16 Schwann cells; S16 Pmp22-F2sN Schwann cells (luciferase reporters placed in the Pmp22 gene), FLuc/NLuc coincidence luminescence, 24 h; Potency, µM (series often up to 57.5 µM), for the others: at the top dose activity change, negative = inhibition, usual class: inhibitors; actives 2% (n = 43,000); AID 1508649; active = clear falling dose curves in both reporters; inconclusive = both reporters move, but less clearly or upward; inactive = either reporter flat; the % is the NLuc reporter signal
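Luminescent read-out of sequential FLuc and NLuc signals from a reporter embedded in the Pmp22 3' UTR of S16 Schwann cells, taken after 24 h compound exposure at 37C; compounds reducing both signals score as inhibitors of expression.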
p53null 39C kill = kills p53 null cells at the nonpermissive temperature; H1299 p53-null (neo) cells, 39C, ATPlite viability, 24 h; Potency, µM (highest dose often 46.1 µM), without a hit: at the highest dose activity, negative = cell killing, most hits filed as cytotoxic; actives 0.97% (n = 55,000); AID 904;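 note: 0% = DMSO only and -100% = full killing by 100 µM tamoxifen; nearly all actives have a fitted effect of over 50% in size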
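Concentration-response (up to 46 uM) was run for 24 h at the nonpermissive 39C on H1299-p53A138V or H1299-neo cells. ATP content was measured with ATPlite luminescence. AC50 values were Hill-modeled after normalizing between DMSO and 100 uM tamoxifen killing.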
Numbers without * were called inactive; ? = inconclusive; / = not tested or not shown; [ ] = another dose, or the depositor's remark. Unless noted, calls come from the whole dose curve; as a rule, active = well fitted curve in the direction sought with a large enough effect; inconclusive = small, poorly fitted or top-dose-only effect, or another doubt; inactive = no such curve, though single readings can be large; an effect the other way counts as inactive or inconclusive. Unless noted, % is set by controls: 0 for no effect and ±100 for the full control effect; potency is the fitted concentration of half-maximal effect.

SMILES	S16 F2sN tox	p53null 32C tox	mTORC1 inh	PMP22 txn	p53null 39C kill
COc1ccccc1N1CCN(C(=O)CSc2nc(-c3ccc(C(C)C)cc3)no2)CC1	0%	?	0%	?	?
COC(=O)c1cccc(NC(=O)c2nsc3ccccc23)c1	-16%	3.2µM*	-3%	1%	7.1µM*
COc1ccc(-n2nc3c(N4CCC(C(=O)NCc5cccc(F)c5)CC4)nnc(C)c3c2C)cc1	?	-12%	-1%	?	3.2µM*
CCOc1ccccc1NC(=O)CN1C(=O)C(=O)c2ccccc21	-30%	-2%	2.6µM*	?	?
O=C(c1cnc(N2CCOCC2)c2ccccc12)N1CCN(c2ccccc2)CC1	-3%	-3%	-4%	?	13µM*
Cc1ccc(C)c(N2CCN(C(=O)c3cc4ccc5cccnc5c4[nH]3)CC2)c1	-10%	37%	-4%	?	38%
CCOc1ccc(NC(=O)C2CCN(S(=O)(=O)c3c(C)noc3/C=C/c3ccco3)CC2)cc1	7%	10%	0%	-35%	5%
COC(=O)c1c(SCC(=O)Nc2ccccc2C(F)(F)F)[nH]c2ccc(Cl)cc2c1=O	14%	-25%	-3%	-10%	6.3µM*
CC(=O)Nc1ccc(NC(=O)c2oc3ccc4c(c3c2C)C(=O)CC(C)(C)O4)cc1	?	4µM*	-2%	?	3.2µM*
CCSc1ccccc1C(=O)Nc1ccc(-c2nc3ccccc3s2)c(O)c1	?	-10%	2.9µM*	-20%	-24%
COc1cc(NC(=O)c2cc(-c3ccc(Cl)c(Cl)c3)on2)cc(OC)c1OC	/	?	-17%	/	25µM*
Cc1cccc(N2CCN(CCNC(=O)Nc3ccc(Cl)cc3)CC2)c1C	?	?	18µM*	?	?
CCN(CC)C(=O)CSc1nc(-c2ccc(C)cc2)nc2c1Cc1c(CO)cnc(C)c1O2	10µM*	0%	-1%	?	-4%
COc1cc(-c2noc(CCCC(=O)NCc3ccco3)n2)cc(OC)c1OC	/	-11%	/	/	13%
CCOc1ccccc1NC(=O)C(CC)Sc1nc2ncccc2[nH]1 (stereo not given)	-6%	-2%	2%	?	-21%
O=C(CCS(=O)(=O)c1nc(-c2cccs2)cc(C(F)(F)F)n1)Nc1cc(Br)ccc1O	10µM*	60%	?	?	?
O=C(Nc1nc2ccccc2s1)c1ccc(S(=O)(=O)N2CCCC2)cc1	1%	9%	0%	-31%	7%
COc1ccc(S(=O)(=O)c2cn(CC(=O)Nc3cc(C)ccc3C)c3ccccc3c2=O)cc1	21%	-3%	-5%	-3%	31%
COc1ccc(OCC(=O)N2CCN(C(=O)c3cccc(OC)c3)CC2)cc1	-1%	-10%	4%	4%	-13%
Nc1c(-c2nc(-c3ccccc3)cs2)c2ccccn2c1C(=O)c1ccc2c(c1)OCO2	?	-2%	-1%	?	-18%
CCOc1cccc(C(=O)Nc2ccc3oc(-c4ccc(C(C)(C)C)cc4)nc3c2)c1	?	4%	-23%	-62%	-6%
COc1ccc(CSc2nc3ncccc3[nH]2)cc1	-2%	11µM*	3%	18%	11µM*
O=C(CSc1ccc2nnc(-c3ccc(F)cc3)n2n1)NCc1ccco1	/	-5%	/	/	26%
Oc1ccc(NCc2ccc(OCc3ccccc3Cl)cc2)cc1	?	?	16µM*	?	?
COc1cccc(NC(=O)CSc2nnc(NC(=O)NC3CCCCC3)s2)c1	5%	13µM*	-4%	?	-10%
SMILES	S16 F2sN tox	p53null 32C tox	mTORC1 inh	PMP22 txn	p53null 39C kill
COc1cc(NC(=O)Cn2ccn(-c3cc(C)cc(C)c3)c(=O)c2=O)cc(OC)c1	8%	-11%	10%	-3%	-21%
Cc1ccc(C)c(Nc2nn3c(=O)c4cc5c(cc4nc3s2)OCO5)c1	-2%	-9%	-1%	-44%	-16%
COc1cc2nc(SCc3cccc(Cl)c3)n3nc(CCn4nc(C)cc4C)nc3c2cc1OC	0%	4%	-3%	-14%	-1%
O=C(NCCCN1CCN(c2ccccc2F)CC1)c1cc2c(s1)-c1ccccc1OC2	-1%	7%	?	?	32µM*
CS(=O)(=O)c1ncc(Cl)c(C(=O)Nc2c(C(=O)Nc3ccccc3)oc3ccccc23)n1	?	-3%	4%	?	-4%
Oc1ccc(NCc2ccc(OCc3ccccc3)cc2)cc1	10µM*	?	15µM*	4.6µM*	?
COc1ccc(C(=O)Nc2cccc(-c3cn4ccsc4n3)c2)cc1OC	-1%	?	?	?	13µM*
Cc1ccc(-n2ncc(C(=O)NCCN3CCC(Cc4ccccc4)CC3)c2C2CCN(C(=O)OC(C)(C)C)CC2)cc1	?	?	?	?	20µM*
Nc1cccc(-c2nc3ccccc3[nH]2)c1	/	-19%	/	/	-21%
CC1CCN(c2ccc(-c3cccc(NS(=O)(=O)c4ccc(Cl)s4)c3)nn2)CC1	/	6.3µM*	0%	/	10µM*
COc1ccccc1CNC(=O)c1ccc2c(c1)N(Cc1ccc(C)cc1)CCS2	-3%	30%	-2%	?	14%
COc1ccc(Cl)cc1C1CC(=O)Nc2cc3c(cc21)OCCO3 (stereo not given)	?	8%	?	2.5µM*	?
Cc1cc(OCC(=O)NCC2(N3CCN(C)CC3)CCCCC2)cc(C)c1Cl	?	-9%	5.8µM*	?	-30%
Cc1cc(C)cc(C(=O)Nc2nnc3n2CCS3)c1	-25%	-9%	0%	?	18%
CS(=O)(=O)c1ncc(Cl)c(C(=O)N2CCN(c3cccc(Cl)c3)CC2)n1	3.2µM*	14µM*	0.46µM*	?	-95%
COc1cc(OC)c(NC(=O)c2cnn(-c3cccc(Cl)c3C)c2C2CCN(C(=O)OC(C)(C)C)CC2)cc1Cl	-1%	4%	2%	-16%	-15%
Cc1ccc(CCNc2ncnc3onc(-c4ccc(Cl)cc4)c23)cc1	-17%	-6%	2%	?	?
COc1ccc(OCCSc2nnc3c(Cl)cc(Cl)cn23)cc1	/	-16%	/	/	/
Cn1c(SCc2ccccc2F)nc2c([nH]c3ccccc32)c1=O	1%	-1%	-8%	-3%	-10%
CCS(=O)(=O)c1ncc(Cl)c(C(=O)NCc2ccc(OC)cc2)n1	2.8µM*	?	3.7µM*	6.5µM*	35%
O=C(CSc1ccc(-c2ccco2)nn1)NCc1ccc(F)cc1	/	-6%	/	/	1%
Cc1cnc(NC(=O)CSc2ncn(-c3ccccc3)n2)s1	/	0%	/	/	-5%
CC1CCC(Nc2ncnc3onc(-c4ccc(Cl)cc4)c23)CC1 (stereo not given)	-1%	1%	-6%	-10%	-16%

Screens: PubChem, National Center for Advancing Translational Sciences (NCATS)
